# In paper PMC4336329 (PLoS ONE, 2015):
# The whole screen tested about 310,000 compounds, of which about 14,000 (4.5%) showed an effect of 50% or more. The effect is printed as a negative number. The full list was thinned out, with strong results kept by preference.
# Biological target: human ether-à-go-go-related gene (hERG) potassium channel (human, UniProt Q12809)
# Assay: primary screen, population patch clamp on CHO cells stably expressing hERG; higher = less effect of the substance
# 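Note: peak tail current of the secondary pulse compared with the same well before compound.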
# Sequence of human ether-à-go-go-related gene (hERG) potassium channel (Q12809 whole entry, looked up): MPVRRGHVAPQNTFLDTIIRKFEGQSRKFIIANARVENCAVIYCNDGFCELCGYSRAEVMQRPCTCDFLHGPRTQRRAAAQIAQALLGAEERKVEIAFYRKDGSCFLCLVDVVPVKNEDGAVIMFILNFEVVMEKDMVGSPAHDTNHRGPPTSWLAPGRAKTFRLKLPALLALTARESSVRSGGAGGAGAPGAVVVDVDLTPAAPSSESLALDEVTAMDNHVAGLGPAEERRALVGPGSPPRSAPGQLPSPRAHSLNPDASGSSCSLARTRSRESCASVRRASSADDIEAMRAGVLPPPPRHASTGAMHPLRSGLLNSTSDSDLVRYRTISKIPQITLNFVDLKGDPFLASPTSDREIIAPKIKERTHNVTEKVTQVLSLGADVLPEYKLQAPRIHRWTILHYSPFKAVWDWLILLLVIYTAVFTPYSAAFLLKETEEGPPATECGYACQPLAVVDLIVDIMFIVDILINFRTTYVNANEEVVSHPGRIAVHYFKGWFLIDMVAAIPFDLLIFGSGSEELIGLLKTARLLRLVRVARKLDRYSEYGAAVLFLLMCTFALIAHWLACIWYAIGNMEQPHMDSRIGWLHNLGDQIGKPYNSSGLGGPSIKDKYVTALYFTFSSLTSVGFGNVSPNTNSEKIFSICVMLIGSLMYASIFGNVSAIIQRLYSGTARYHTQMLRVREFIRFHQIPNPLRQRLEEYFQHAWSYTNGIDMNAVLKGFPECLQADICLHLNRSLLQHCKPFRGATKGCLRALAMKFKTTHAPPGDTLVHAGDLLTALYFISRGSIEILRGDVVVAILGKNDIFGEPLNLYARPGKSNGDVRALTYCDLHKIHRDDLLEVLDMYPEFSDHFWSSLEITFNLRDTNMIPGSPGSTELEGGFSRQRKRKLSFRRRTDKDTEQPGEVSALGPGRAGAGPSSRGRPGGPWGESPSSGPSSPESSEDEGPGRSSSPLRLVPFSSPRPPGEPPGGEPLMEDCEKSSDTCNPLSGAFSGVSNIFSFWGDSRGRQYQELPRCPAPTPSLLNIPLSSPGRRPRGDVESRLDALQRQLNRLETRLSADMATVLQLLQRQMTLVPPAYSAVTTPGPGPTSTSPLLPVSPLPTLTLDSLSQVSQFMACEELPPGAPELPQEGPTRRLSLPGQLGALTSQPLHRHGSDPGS
row,Structure (SMILES),"hERG current change (%, negative = inhibition) at 10uM [%]"
1,C=CCOC(=O)C1=C[C@@H](c2coc3ccccc3c2=O)C[C@@H](OCc2ccc(CO)cc2)O1,-40.9
2,CC(C)/C=C/CN1CCCC(N2CCN(c3cccc(Cl)c3)CC2)C1 (stereo not shown),-50.7
3,CCN(CC)C(=O)N1CCN(c2c([N+](=O)[O-])c(=O)oc3ccccc23)CC1,-25.7
4,Brc1ccc(-c2nnc(-c3ccccc3)c(N3CCSCC3)n2)cc1,4.62
5,O=[N+]([O-])c1ccc(C[n+]2cc(-c3ccc(Cl)c(Cl)c3)n3c2CCCCC3)cc1.[Br-],-15.7
6,COc1cc(C(=O)NCc2ccc(S(N)(=O)=O)cc2)ccc1OCC(=O)Nc1cccc(C(F)(F)F)c1,15.5
7,O=C(CN1CCN(C/C=C/c2ccccc2)CC1)NCc1ccc(Cl)cc1,-78
8,CCOC(=O)c1c(CN(C)C)n(C)c2ccc(OC(C)=O)cc12.Cl,-41.3
9,COc1ccc([N+](=O)[O-])cc1NCc1cccc([N+](=O)[O-])c1,-62.6
10,C=CCc1cc(C)ccc1OCCOCCN1CCN(C)CC1.O=C(O)C(=O)O,-10.7
11,O=C1C2CCCCC2C(=O)N1c1ccc(NC2CCN(Cc3ccccc3)CC2)c([N+](=O)[O-])c1 (stereo not shown),-42.1
12,COC(=O)c1sc(NC(=O)COc2cccnc2[N+](=O)[O-])c(C(=O)OC)c1C,3.81
13,COc1cccc(CN(C)C(=O)c2cc(S(=O)(=O)NC3CCCCC3)ccc2C)c1OC,-4.41
14,Cn1c(C(C#N)/C(=N\S(=O)(=O)c2cccs2)c2ccccc2)nc2ccccc21 (stereo not shown),2.46
15,CC(=O)OCCN(CCCn1c(-c2ccncc2)nc2ccccc21)c1nc(CN2CCCCC2)cs1,-58.5
16,CCOC(=O)N1CCN(Cc2nc3ccc([N+](=O)[O-])cc3c(=O)n2-c2ccccc2F)CC1,-69.9
17,COc1ccc(OC)c(S(=O)(=O)N2CCC(c3nc4ccccc4[nH]3)CC2)c1,-55.7
18,CC(=O)N/C(=C\c1ccccc1)C(=O)OCC(=O)c1ccccc1,9.41
19,Cn1cc(CN2CCC(C(=O)N3CCCCC3)CC2)c(-c2ccccc2F)n1,4.1
20,CC(C#N)(NC(=O)CN1CCN(S(=O)(=O)c2ccccc2Cl)CC1)C1CC1 (stereo not shown),5.18
21,Cn1nc(-c2ccccc2F)c2cc(C(=O)N3CCN(C(=O)c4ccco4)CC3)sc21,-57.2
22,O=C(NNc1cc(Cl)cc(Cl)c1)C1CCC1,21.9

row,Structure (SMILES),"hERG current change (%, negative = inhibition) at 10uM [%]"
1,CSc1nc2ccc(NC(=O)C3CCCO3)cc2s1 (stereo not shown),-0.62
2,Cc1ccc(/C=N/NC(=O)Cn2cnc3ccccc32)o1,3.48
3,Cc1ccc(S(=O)(=O)N(C)c2ccc(C(=O)N3CCN(Cc4ccc5c(c4)OCO5)CC3)cc2)cc1,-44.1
4,CC1OC(OCC2OC(Oc3c(-c4ccc(O)cc4)oc4cc(O)cc(O)c4c3=O)C(O)C(O)C2O)C(O)C(O)C1O (stereo not shown),13.7
5,CC(C)CN(CCCNC(=O)CN1C(=O)COc2ccc(S(=O)(=O)N3CCC(C)CC3)cc21)CC(C)C,-2.94
6,O=C(NCCS(=O)(=O)N1CCN(c2ccccc2F)CC1)c1cccc(Br)c1,2.34
7,Cn1c(=O)c2[nH]c(-c3ccccc3O)nc2n(C)c1=O,23
8,CC1=C(/C=C/c2ccccc2)CCN(C)C1.Cl,-24.6
9,COc1ccc(-n2cnc3cc(C(=O)NCC4CCCO4)ccc32)cc1 (stereo not shown),-17.9
10,CCCCn1c(SCc2cccnc2)nc2c1c(=O)n(C)c(=O)n2C,-28
11,COC(=O)c1cc(=O)n(Cc2cccs2)c(=Nc2ccccc2)s1,-0.229
12,CN(C)S(=O)(=O)c1cccc(NC(=O)CNC2CCCCC2)c1.O=C(O)C(=O)O,5.24
13,Cc1cc(S(=O)(=O)N2CCCC(C)C2)ccc1-n1cnnn1 (stereo not shown),5.72
14,COc1ccc(N2CCN(CCCNC(=O)CCC(=O)N3CCOc4ccc(Cl)cc43)CC2)cc1,-70.4
15,COc1cc(SC)ccc1C(=O)N1CCN(Cc2ccccc2)CC1,-62.7
16,O=C(Cn1nnc(-c2ccncc2)n1)N1CCc2ccccc21,15.2
17,O=C(NC(NC1CCS(=O)(=O)C1)C(=O)c1cccs1)c1ccccc1 (stereo not shown),-1.01
18,Cc1ccccc1OCC(=O)Nc1cc(S(=O)(=O)N2CCCCC2)ccc1N1CCN(C)CC1,-28.3
19,CSc1ncc(CN2CCCC(C(=O)c3ccccc3SC)C2)cn1 (stereo not shown),-65.1
20,COC(=O)C1=C(c2cccc(C#N)c2)C[C@@H]2CC[C@H]1N2C(=O)N1CCC(C)CC1,-17.1
21,Cc1ccc(CC2C(=O)N(c3cc(Cl)ccn3)C(=O)C2C)cc1 (stereo not shown),-9.63
